The results in this text go back to PubChem BioAssay AID652208 (Broad Institute, 2013).

The structures appear in SMILES notation. Entries with a potency or affinity are not part of this list. A number with no mark means an inactive call.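 Rule for the calls: active = Loss of cell signal with fitted half-effect dose at or below twice the top valid tested dose; inconclusive = Poor fit, or flat fit from -70 to -30 percent; inactive = Half-effect above limit, rising signal, or flat within 30 percent.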

The experiment is described as follows: HEK293T cell cytotoxicity, dose response, cytotoxicity control for HIV Vif inhibitor project, cherry-picks (AID 652208).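 Note: 0% = median neutral control wells and -100% = median staurosporine control wells.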 The following applies: HEK293T viability, CellTiter-Glo luminescence, 24 h; series mostly up to 26 µM; activity change, negative = cytotoxicity: at the top concentration. A general note: ATP-based viability assays read luminescence as a measure of living cells.
Regarding `CC1Cc2ccccc2N1C(=O)COC(=O)c1ccccc1NCCO` (centres undefined), the “activity change, negative = cytotoxicity” value was -1.22%.
The figure for `Cc1nnc2ccc(-c3cccc(NS(=O)(=O)c4ccccc4Cl)c3)nn12` is -5.54%; for `O=C(CCN1CCOCC1)Nc1ccc(Cl)cc1` it is 0.037%.
For the molecule `CCc1ccc(S(=O)(=O)Nc2ccc(-c3ccc4nnc(C)n4n3)cc2)s1`, the “activity change, negative = cytotoxicity” value was 5.8%.
Regarding `COc1ccc(-c2nc(-c3ccccn3)nc(N3CCN(C)CC3)c2C#N)cc1`, the “activity change, negative = cytotoxicity” value is -3.84%.
The figure for `Cc1cc(NC(=O)CSc2nc3ccccc3c(=O)n2-c2ccccc2)no1` is 1.64%.
Consider `Cc1ccc2c(COC(=O)c3ccccc3OC(F)F)cc(=O)oc2c1`, for which the “activity change, negative = cytotoxicity” value was -30.2%.
On to `COc1ccc(OC)c(/C=C/c2nc3ccccc3[nH]c2=O)c1`, for which the “activity change, negative = cytotoxicity” value is -29.7%.
With `Cc1nn(C)cc1CN(C)Cc1ccc(OCC(O)CN2CCCCC2)cc1` (centres undefined) the figure was 0.017%.
In the case of `Cc1cccc2cc(CN(CC3CCCO3)C(=O)NC3CCCCC3)c(=O)[nH]c12` (centres undefined), the “activity change, negative = cytotoxicity” value is 6.93%.
For `Cc1cc(/C=C2\NC(=S)N(C)C2=O)ccc1N1CCCC1`, the “activity change, negative = cytotoxicity” value was 3.57%.
The figure for `NS(=O)(=O)c1ccc(NC(=O)CCC(=O)N2CCOCC2)cc1` is 3.75%.
The figure for `CCC(C)n1c(-c2cccs2)nc2nc3ccccc3nc21` (centres undefined) is -14.9%.
The figure for `c1ccc(-c2cn3nc(-c4ccccc4)c(-c4ccccc4)nc3n2)cc1` is -10.3%; for `CCCn1nnc(NC(=O)C(c2ccccc2)c2ccccc2)n1` it is -16.2%; for `CCn1c(SCc2nc3ccccc3c(=O)[nH]2)nc2ccccc2c1=O` it is -8.27%.
In the case of `Cc1ccc2c(c1)N(CC(=O)N1CCCCCC1)C(=O)C(C)O2` (centres undefined), the “activity change, negative = cytotoxicity” value is -2.8%.
On to `CC1CN(S(=O)(=O)c2cccc(C(=O)N3CCC(C(N)=O)CC3)c2)CC(C)O1` (centres undefined), for which the “activity change, negative = cytotoxicity” value is 5.09%.
With `Cc1cc(C)c(S(=O)(=O)N2CCN(S(=O)(=O)N3CCOCC3)CC2)c(C)c1` the figure was 2.67%.
